Targets with a hit are over-represented here; the source holds about 7,900 in all. About 0.6% of all pairs of compound and target were hits. A number with no mark means an inactive call.
Key:
Test in all cases: log2 fold change, soluble protein after heating vs DMSO (PISA); higher = thermal stabilisation; K562 cells, 10 uM, 30 min; active = over 0.2 and 3.5 SD of the protein, either way, in both replicates (recomputed)
[1] = compound: CC1=C(C=C(C=C1)NC(=O)C2=CC(=CC=C2)C(C)(C)C#N)NC3=CC4=C(C=C3)N=CN(C4=O)C
How it was run: (§1)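 Soluble protein was quantified by TMTpro 16plex LC-MS/MS after channel sums were equalised. It was obtained as the supernatant after 21,000xg for 90 min from pooled aliquots of K562 cells (2×10^6 cells/mL, 10 μM compound, 30 min) heated for 3 min across 48°C-58°C and extracted in PBS with 0.5% NP-40 at 4°C. Thermal stability values are relative to control samples and come from duplicates. They are given as log2 fold changes.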

[2] = compound: CC1=C(C=C(C=C1)NC(=O)C2=CC(=CC=C2)N(C)C)NC(=O)C3=CC=C(C=C3)O
How it was run: as §1

[3] = compound: CC1=CC=C(C=C1)SC2=C3C=C(SC3=CN=C2)C(=O)N
How it was run: as §1

[4] = compound: CC1=NC(=CC=C1)C2=C(N=C(N2)C(C)(C)C)C3=CC4=NC=CN=C4C=C3
How it was run: as §1

Nexturastat A = compound: CCCCN(Cc1ccc(C(=O)NO)cc1)C(=O)Nc1ccccc1 [Nexturastat A]
How it was run: as §1

vemurafenib = compound: CCCS(=O)(=O)Nc1ccc(F)c(C(=O)c2c[nH]c3ncc(-c4ccc(Cl)cc4)cc23)c1F [vemurafenib]
How it was run: as §1

[5] = compound: CCCS(=O)(=O)Nc1ccc(F)c(C(=O)c2c[nH]c3ncc(Cl)cc23)c1F
How it was run: as §1

[6] = compound: CCCc1cc(C)[nH]c(=O)c1CNC(=O)c1cc(-c2ccnc(N3CCN(C)CC3)c2)cc2c1cnn2C(C)C
How it was run: as §1

givinostat = compound: CCN(CC)Cc1ccc2cc(COC(=O)Nc3ccc(C(=O)NO)cc3)ccc2c1 [givinostat]
How it was run: as §1

barasertib = compound: CCN(CCCOc1ccc2c(Nc3cc(CC(=O)Nc4cccc(F)c4)[nH]n3)ncnc2c1)CCOP(=O)(O)O [barasertib]
How it was run: as §1

[7] = compound: CC[C@@H]1C(=O)N(C)c2cnc(Nc3ccc(C(=O)NC4CCN(C)CC4)cc3OC)nc2N1C1CCCC1
How it was run: as §1

volasertib = compound: CC[C@@H]1C(=O)N(C)c2cnc(Nc3ccc(C(=O)N[C@H]4CC[C@H](N5CCN(CC6CC6)CC5)CC4)cc3OC)nc2N1C(C)C [volasertib]
How it was run: as §1

[8] = compound: CC[C@H](C)N1C=C(C2=C(C=C(C=C21)C3=CN=C(C=C3)N4CCNCC4)C(=O)NCC5=C(C=C(NC5=O)C)C)C
How it was run: as §1

epoxomicin = compound: CC[C@H](C)[C@@H](C(=O)N[C@@H]([C@@H](C)O)C(=O)N[C@@H](CC(C)C)C(=O)[C@]1(CO1)C)NC(=O)[C@H]([C@@H](C)CC)N(C)C(=O)C [epoxomicin]
How it was run: as §1

[9] = compound: CCn1c(C(=O)N(C2CC2)C2CC2)cc2c3c(ncn3C)c(Nc3cc(C)n(C)n3)nc21
How it was run: as §1

[10] = compound: CCn1cc(-c2ccnc3[nH]c(-c4cccc(CN(C)C)c4)cc23)c(-c2ccc(NC(=O)N(C)C)cc2)n1
How it was run: as §1

[11] = compound: CN(C)CC(=O)Nc1ccc2[nH]c(=O)c3ccccc3c2c1
How it was run: as §1

rosiglitazone = compound: CN(CCOC1=CC=C(C=C1)C[C@H]2C(=O)NC(=O)S2)C3=CC=CC=N3 (racemic) [rosiglitazone]
How it was run: as §1

[12] = compound: CN1C2=C(C3=C1C(=O)N(N=C3)CC4=CC(=CC=C4)N)SC(=C2)S(=O)C
How it was run: as §1

[13] = compound: CN1CCC(CNc2ccc3ncc(-c4cccc(OC(F)(F)F)c4)n3n2)CC1
How it was run: as §1

Sequence of UniProt Q8NBF2 (Q8NBF2 whole entry, looked up): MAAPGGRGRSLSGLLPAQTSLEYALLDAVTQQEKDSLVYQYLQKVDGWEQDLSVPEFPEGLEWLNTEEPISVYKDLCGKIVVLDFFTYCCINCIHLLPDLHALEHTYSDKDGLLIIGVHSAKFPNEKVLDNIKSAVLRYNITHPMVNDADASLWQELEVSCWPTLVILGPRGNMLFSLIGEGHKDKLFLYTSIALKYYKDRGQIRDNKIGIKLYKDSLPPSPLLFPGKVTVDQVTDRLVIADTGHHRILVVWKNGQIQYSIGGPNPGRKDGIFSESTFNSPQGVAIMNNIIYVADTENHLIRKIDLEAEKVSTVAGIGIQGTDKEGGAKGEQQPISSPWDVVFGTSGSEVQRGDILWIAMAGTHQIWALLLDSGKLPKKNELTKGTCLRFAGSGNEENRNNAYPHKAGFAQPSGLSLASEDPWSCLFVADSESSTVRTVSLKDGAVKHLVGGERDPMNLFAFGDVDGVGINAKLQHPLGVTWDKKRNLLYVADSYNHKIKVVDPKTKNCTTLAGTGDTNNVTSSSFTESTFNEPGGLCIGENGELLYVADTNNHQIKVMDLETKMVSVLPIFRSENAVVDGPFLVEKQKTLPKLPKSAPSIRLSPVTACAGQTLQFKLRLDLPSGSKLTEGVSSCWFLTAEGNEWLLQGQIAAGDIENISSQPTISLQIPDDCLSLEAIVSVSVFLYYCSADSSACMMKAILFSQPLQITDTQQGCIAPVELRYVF
Sequence of UniProt P49914 (P49914 whole entry, looked up): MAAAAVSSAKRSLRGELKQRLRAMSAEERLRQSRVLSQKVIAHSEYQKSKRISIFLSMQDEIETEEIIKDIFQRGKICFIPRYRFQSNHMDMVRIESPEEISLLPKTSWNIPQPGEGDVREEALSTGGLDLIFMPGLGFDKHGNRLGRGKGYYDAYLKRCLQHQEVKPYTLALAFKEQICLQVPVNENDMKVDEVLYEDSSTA
Sequence of UniProt Q9HBL8 (Q9HBL8 whole entry, looked up): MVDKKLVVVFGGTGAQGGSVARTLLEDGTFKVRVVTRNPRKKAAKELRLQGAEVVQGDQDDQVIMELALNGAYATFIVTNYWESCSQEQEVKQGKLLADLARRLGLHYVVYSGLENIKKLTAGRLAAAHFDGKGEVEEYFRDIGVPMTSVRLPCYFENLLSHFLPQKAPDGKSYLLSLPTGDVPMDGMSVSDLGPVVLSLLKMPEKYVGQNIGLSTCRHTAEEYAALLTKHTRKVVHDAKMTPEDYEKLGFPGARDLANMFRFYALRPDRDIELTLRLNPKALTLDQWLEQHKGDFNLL
Sequence of UniProt Q15738 (Q15738 whole entry, looked up): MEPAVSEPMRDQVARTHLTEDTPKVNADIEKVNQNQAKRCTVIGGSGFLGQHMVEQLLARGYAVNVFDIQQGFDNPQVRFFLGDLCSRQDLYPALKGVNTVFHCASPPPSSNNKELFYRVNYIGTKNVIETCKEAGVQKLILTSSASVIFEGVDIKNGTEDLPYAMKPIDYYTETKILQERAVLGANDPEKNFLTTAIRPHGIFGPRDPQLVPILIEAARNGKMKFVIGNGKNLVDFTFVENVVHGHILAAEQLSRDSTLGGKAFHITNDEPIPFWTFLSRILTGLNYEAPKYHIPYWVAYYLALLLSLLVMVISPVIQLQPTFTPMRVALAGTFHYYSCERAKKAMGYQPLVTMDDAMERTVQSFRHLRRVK
Sequence of UniProt Q96T76 (Q96T76 whole entry, looked up): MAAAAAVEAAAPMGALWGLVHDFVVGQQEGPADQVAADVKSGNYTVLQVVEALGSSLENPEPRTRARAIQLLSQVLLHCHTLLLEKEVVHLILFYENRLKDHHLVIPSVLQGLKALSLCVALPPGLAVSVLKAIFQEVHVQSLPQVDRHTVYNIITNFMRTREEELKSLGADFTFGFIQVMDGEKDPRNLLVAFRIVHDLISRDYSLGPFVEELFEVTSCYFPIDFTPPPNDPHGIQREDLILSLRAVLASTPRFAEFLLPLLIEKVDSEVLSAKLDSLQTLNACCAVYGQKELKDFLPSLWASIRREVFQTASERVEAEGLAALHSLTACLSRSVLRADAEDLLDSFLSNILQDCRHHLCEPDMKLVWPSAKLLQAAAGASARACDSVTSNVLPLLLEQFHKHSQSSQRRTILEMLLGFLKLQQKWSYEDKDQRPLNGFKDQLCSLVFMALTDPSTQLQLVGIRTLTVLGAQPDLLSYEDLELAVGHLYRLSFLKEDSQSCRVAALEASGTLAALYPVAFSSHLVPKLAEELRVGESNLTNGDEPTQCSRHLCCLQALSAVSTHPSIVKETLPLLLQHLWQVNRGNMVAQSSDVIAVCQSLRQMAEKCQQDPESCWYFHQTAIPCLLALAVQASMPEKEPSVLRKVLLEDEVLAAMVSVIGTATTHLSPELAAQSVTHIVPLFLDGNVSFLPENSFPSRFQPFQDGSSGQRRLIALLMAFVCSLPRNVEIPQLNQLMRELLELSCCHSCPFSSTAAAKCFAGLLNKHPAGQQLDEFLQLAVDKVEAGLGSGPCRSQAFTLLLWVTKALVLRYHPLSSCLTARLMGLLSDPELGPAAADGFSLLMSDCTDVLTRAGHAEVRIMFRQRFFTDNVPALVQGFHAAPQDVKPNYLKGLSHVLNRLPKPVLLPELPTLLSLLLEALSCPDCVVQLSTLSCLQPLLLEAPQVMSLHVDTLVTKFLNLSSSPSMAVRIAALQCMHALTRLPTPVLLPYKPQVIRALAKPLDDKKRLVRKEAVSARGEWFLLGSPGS
Sequence of UniProt O60934 (O60934 whole entry, looked up): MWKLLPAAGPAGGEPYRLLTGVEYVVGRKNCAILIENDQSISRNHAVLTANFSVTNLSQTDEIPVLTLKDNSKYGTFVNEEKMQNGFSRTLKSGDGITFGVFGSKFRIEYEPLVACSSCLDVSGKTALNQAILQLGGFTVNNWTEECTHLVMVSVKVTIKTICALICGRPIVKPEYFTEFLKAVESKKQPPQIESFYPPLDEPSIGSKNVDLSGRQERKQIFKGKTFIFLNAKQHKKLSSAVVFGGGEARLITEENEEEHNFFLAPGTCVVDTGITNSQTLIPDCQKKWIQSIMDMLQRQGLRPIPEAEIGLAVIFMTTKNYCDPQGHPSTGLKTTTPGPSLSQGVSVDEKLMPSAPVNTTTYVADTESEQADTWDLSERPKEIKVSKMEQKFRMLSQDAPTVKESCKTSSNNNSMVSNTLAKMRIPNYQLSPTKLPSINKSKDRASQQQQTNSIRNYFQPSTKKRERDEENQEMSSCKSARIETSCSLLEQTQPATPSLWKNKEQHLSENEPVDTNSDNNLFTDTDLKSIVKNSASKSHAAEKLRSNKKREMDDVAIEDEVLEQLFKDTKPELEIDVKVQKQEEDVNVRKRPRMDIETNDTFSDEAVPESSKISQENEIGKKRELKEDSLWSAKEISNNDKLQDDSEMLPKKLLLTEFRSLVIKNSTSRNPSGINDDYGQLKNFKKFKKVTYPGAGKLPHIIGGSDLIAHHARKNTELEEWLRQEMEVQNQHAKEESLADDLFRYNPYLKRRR
Sequence of UniProt Q12968 (Q12968 whole entry, looked up): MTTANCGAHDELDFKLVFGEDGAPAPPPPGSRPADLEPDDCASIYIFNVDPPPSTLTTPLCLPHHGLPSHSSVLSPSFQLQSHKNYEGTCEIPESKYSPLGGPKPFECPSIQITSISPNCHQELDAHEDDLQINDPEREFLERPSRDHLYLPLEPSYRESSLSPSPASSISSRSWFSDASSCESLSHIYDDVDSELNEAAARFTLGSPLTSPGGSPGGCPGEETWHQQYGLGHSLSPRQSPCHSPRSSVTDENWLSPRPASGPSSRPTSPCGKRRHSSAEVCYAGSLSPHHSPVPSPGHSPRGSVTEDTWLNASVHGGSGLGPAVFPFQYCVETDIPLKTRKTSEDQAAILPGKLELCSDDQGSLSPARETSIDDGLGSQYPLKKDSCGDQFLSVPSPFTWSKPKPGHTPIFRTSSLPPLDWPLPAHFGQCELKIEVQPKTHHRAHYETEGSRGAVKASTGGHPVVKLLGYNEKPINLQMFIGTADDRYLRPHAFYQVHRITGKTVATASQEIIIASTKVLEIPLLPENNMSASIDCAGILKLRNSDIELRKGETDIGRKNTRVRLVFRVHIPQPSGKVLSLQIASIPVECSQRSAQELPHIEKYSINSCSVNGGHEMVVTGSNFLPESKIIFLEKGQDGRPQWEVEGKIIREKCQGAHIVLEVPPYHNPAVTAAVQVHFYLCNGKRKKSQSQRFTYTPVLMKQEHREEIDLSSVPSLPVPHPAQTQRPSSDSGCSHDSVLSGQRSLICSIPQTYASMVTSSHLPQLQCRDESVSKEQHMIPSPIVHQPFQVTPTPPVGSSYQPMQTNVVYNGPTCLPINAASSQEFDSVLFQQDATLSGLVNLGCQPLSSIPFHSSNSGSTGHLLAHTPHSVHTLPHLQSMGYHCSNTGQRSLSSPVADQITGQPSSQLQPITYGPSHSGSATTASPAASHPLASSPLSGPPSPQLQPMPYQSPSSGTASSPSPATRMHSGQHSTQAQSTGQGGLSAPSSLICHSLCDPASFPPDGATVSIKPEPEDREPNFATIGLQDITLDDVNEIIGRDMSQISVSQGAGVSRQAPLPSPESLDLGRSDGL
Sequence of UniProt Q9H3P2 (Q9H3P2 whole entry, looked up): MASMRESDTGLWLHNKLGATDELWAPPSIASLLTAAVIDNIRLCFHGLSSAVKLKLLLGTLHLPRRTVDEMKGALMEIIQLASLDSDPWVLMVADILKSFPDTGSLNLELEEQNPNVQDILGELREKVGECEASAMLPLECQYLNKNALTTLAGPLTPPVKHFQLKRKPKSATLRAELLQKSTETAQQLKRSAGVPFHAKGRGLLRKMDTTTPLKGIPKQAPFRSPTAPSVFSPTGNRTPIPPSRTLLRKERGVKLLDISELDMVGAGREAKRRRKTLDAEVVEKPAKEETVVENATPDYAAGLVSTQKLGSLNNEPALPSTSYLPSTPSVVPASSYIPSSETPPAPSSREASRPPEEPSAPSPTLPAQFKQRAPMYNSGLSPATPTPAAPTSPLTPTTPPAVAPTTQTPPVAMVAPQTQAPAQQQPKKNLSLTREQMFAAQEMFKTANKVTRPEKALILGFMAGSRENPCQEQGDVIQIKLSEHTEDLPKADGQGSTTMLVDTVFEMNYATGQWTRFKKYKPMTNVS

Row | Target | log2 fold change [1] | log2 fold change [2] | log2 fold change [3] | log2 fold change [4] | log2 fold change (Nexturastat A) | log2 fold change (vemurafenib) | log2 fold change [5] | log2 fold change [6] | log2 fold change (givinostat) | log2 fold change (barasertib) | log2 fold change [7] | log2 fold change (volasertib) | log2 fold change [8] | log2 fold change (epoxomicin) | log2 fold change [9] | log2 fold change [10] | log2 fold change [11] | log2 fold change (rosiglitazone) | log2 fold change [12] | log2 fold change [13]
1 | NSDHL (UniProt Q15738) | 0.073 | -0.005 | 0.029 | -0.001 | -0.111 | 0.07 | -0.027 | -0.031 | -0.013 | -0.004 | -0.005 | 0.084 | 0.105 | -0.004 | 0.08 | -0.018 | 0.012 | 0.002 | -0.193 | -0.001
2 | MSL1 (UniProt Q68DK7) | -0.014 | 0.037 | -0.026 | 0.039 | 0.185 | -0.02 | -0.001 | 0.05 | 0.197 | -0.002 | 0.077 | 0.002 | -0.19 | 0.007 | -0.161 | -0.26 | -0.087 | 0.028 | 0.098 | -0.161
3 | MTHFS (UniProt P49914) | 0.047 | -0.054 | -0.01 | 0.047 | -0.005 | -0.017 | 0.01 | -0.041 | -0.063 | 0.009 | 0.082 | 0.236 (active) | 0.034 | 0.11 | 0.031 | 0.02 | 0.034 | 0.046 | -0.022 | -0.019
4 | MORF4L2 (UniProt Q15014) | -0.004 | -0.061 | -0.015 | -0.083 | 0.129 | 0.009 | 0.036 | 0.038 | -0.007 | -0.03 | 0.074 | 0.023 | 0.014 | 0.085 | 0.014 | 0.075 | -0.125 | -0.051 | 0.12 | 0.076
5 | MRPS25 (UniProt P82663) | 0.033 | -0.009 | 0.085 | 0.078 | 0.012 | -0.089 | 0.078 | -0.082 | 0.049 | -0.02 | 0.031 | -0.057 | 0.145 | -0.126 | -0.091 | -0.295 | -0.056 | -0.042 | 0.074 | 0.036
6 | NMRAL1 (UniProt Q9HBL8) | 1.01 (active) | 0.029 | 0.025 | -0.151 | -0.138 | 0.003 | -0.074 | 0.234 | 0.027 | -0.021 | 0.27 | 0.294 | 0.105 | 0.035 | 0.01 | 0.055 | 0.122 | 0.011 | 0.059 | 0.526
7 | MUL1 (UniProt Q969V5) | -0.061 | -0.015 | 0.01 | -0.004 | -0.022 | -0.039 | 0.024 | 0.11 | 0.005 | 0.005 | 0.061 | 0 | 0.045 | 0.04 | -0.004 | 0.014 | -0.028 | 0.052 | -0.004 | -0.115
8 | NFATC3 (UniProt Q12968) | 0.067 | -0.506 | 0 | -0.055 | 0.047 | -0.033 | 0.094 | 0.116 | 0.088 | 0.019 | 0.038 | -0.331 | 0.073 | -0.046 | 0.065 | -0.038 | 0.049 | 0.068 | 0.036 | 0.039
9 | NELFA (UniProt Q9H3P2) | -0.02 | -0.124 | 0.011 | 0.092 | -0.104 | 0.06 | 0.097 | 0.024 | 0.079 | 0.212 | -0.4 | -0.868 (active) | 0.341 | 0.053 | -0.105 | -0.139 | 0.16 | 0.048 | -0.051 | 0.006
10 | NBN (UniProt O60934) | 0.017 | -0.008 | -0.01 | 0.014 | -0.03 | 0.081 | 0.047 | 0.04 | 0.054 | 0.022 | -0.072 | -0.219 (active) | 0.031 | 0.073 | -0.038 | 0.002 | 0.061 | 0.034 | -0.043 | -0.116
11 | MSH6 (UniProt P52701) | 0.076 | -0.078 | 0.112 | 0.108 | -0.049 | 0.119 | 0.194 | 0.03 | 0.35 | 0.171 | -0.306 | -0.683 (active) | 0.227 | 0.097 | -0.127 | -0.089 | 0.172 | 0.179 | -0.044 | -0.261
12 | MMS19 isoform 8 (UniProt Q96T76) | -0.022 | -0.029 | 0 | 0.067 | 0.051 | 0.047 | 0.1 | 0.061 | -0.061 | 0.063 | -0.102 | -0.43 (active) | 0.075 | 0.013 | -0.009 | -0.052 | 0.11 | 0.076 | 0.051 | -0.085
13 | MRPL34 (UniProt Q9BQ48) | -0.022 | -0.01 | 0.019 | -0.052 | 0.259 | -0.062 | 0.051 | 0.066 | -0.021 | 0.022 | 0.061 | 0.029 | -0.007 | -0.042 | -0.042 | 0.109 | -0.065 | -0.028 | 0.232 | 0.048
14 | MSTO1 (UniProt Q9BUK6) | -0.032 | -0.052 | -0.02 | 0.024 | -0.118 | 0.052 | 0.018 | -0.012 | 0.011 | 0.037 | 0.014 | -0.012 | 0.046 | 0.044 | 0.038 | -0.119 | 0.071 | 0.119 | -0.057 | -0.185
15 | NHLRC2 (UniProt Q8NBF2) | -0.06 | 0.225 | -0.014 | -0.014 | -0.055 | -0.053 | -0.048 | -0.076 | -0.006 | -0.004 | 0.024 | 0.029 | -0.026 | -0.06 | -0.037 | -0.109 | 0.003 | 0.01 | -0.064 | -0.272 (active)
16 | MRPS15 (UniProt P82914) | 0.04 | -0.026 | -0.017 | -0.022 | 0.058 | -0.037 | 0.062 | 0.023 | 0.027 | 0.004 | -0.021 | -0.048 | 0.163 | -0.007 | -0.084 | -0.115 | -0.01 | 0.032 | 0.049 | 0.042

— the supplement of paper PMC10849652
